Peg3 prom inh – Peg3 promoter-driven luciferase inhibitors, primary screen, cell-based, HeLa, luciferase luminescence | HeLa PEG-Prom luciferase reporter, overnight | inhibition, % at 20 µM | actives 1.7% (n = 360,000) | AID 588405, 2011;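 active = inhibition of at least 50% at 20 µM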
Shn3 inh set2 – reduction of Shn3 3'UTR firefly luciferase signal, primary screen, Schnurri-3 inhibitor project, cell-based, Clone20 osteoblasts, set 2; inhibition, % at 12.5 µM; actives 0.52% (n = 360,000); Clone20 osteoblast Shn3 3'UTR firefly luciferase, 24 h;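 active = mean inhibition of at least 75% with every replicate also reaching 75%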
LMP1 NFkB inh – EBV LMP1-driven NF-kappaB luciferase reporter inhibitors, primary screen, cell-based, luminescence, single point | inhibition, % at 12.5 µM | actives 0.69% (n = 350,000) | LMP1-induced NF-kappaB luciferase reporter cells; in the data active = inhibition above about 41%
TRPM1 prom inh – inhibitors of MITF-dependent TRPM1 promoter reporter, primary screen, cell-based, SK-MEL-5, single point, luciferase; actives 0.83% (n = 330,000); inhibition, % at 12.5 µM; SK-MEL-5 TRPM1 promoter luciferase, 24 h; AID 488899, 2010;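 active = mean inhibition across replicates of 60% or more, whatever share of single replicates reaches that level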
PAX8 inh HTS – inhibitors of PAX8-driven TPO luciferase reporter, primary screen, RMG-I cells, single concentration. SteadyGlo, 24 h. inhibition, % at 12.6 µM. actives 1.2% (n = 360,000). AID 652154, 2013;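 active = mean replicate inhibition at least 60% with every replicate also reaching 60%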;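 also: luciferase light reporting Pax8 driven TPO promoter activity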
HIF-2a block – HIF-2a reporter inhibitors, primary screen, luminescence, 786-0 RCC cells; 786-0 RCC cells HIF-2a reporter, luciferase luminescence, overnight; inhibition, % at 18.8 µM; actives 0.72% (n = 360,000);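 active = inhibition of the luminescence signal of 40% or more relative to plate controls, in a single-dose primary screen at 18.75 µM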
Large screens that a line does not name were inactive; ! = repeats disagree. An excerpt weighted towards active compounds, which were near 2.8% of everything screened.

COc1ccc(S(=O)(=O)N2CC[C@@H]3[C@@H](CO)N(C)c4ccc(-c5ccccc5F)cc4[C@@H]32)cc1	none (no result: Peg3 prom inh, Shn3 inh set2, LMP1 NFkB inh, TRPM1 prom inh, HIF-2a block)
O=C(Nc1cccc(S(=O)(=O)NCc2ccco2)c1)c1cc(-c2ccccc2)nc2ccccc12	Peg3 prom inh 62, PAX8 inh HTS 76
COC(=O)C1=C(CN2CCc3ccccc32)NC(=O)NC1c1cc(C)ccc1C (centres undefined)	none (no result: PAX8 inh HTS)
Cc1cc(C)cc(OCC(=O)N(C)CC(=O)Nc2ccc(N3CCOCC3)cc2)c1	PAX8 inh HTS 75
O=C(NC1CCS(=O)(=O)C1)c1cccc(Br)c1 (centres undefined)	none
Cc1ccccc1-c1nc(CN2CCC(C(=O)NCCC3=CCCCC3)CC2)c(C)o1	none
CC1(C)C(c2ccco2)=[N+]([O-])C2(CCCCC2=O)N1O (centres undefined)	none (no result: PAX8 inh HTS)
CCc1ccc(OCC(=O)NC(NC(=S)Nc2ccccc2)C(Cl)(Cl)Cl)cc1 (centres undefined)	none
COc1cc(/C=C/C(=O)c2ccc(F)cc2)cc(OC)c1OC	none
COc1ccc(C(=O)N2[C@@H](C(C)C)COc3cc(Br)ccc3S2(=O)=O)cc1	Peg3 prom inh 55.3, PAX8 inh HTS 65.2
O=C(O)CSc1cc(NS(=O)(=O)c2cccc([N+](=O)[O-])c2)c2ccccc2c1O	TRPM1 prom inh 76
C[C@@H]1CCCCO[C@H](CN(C)C(=O)Nc2ccc(C(F)(F)F)cc2)[C@H](C)CN([C@@H](C)CO)C(=O)c2cc(NS(C)(=O)=O)ccc2O1	none (no result: Peg3 prom inh, Shn3 inh set2, LMP1 NFkB inh, TRPM1 prom inh, HIF-2a block)
CC(=O)Nc1ccc2c(c1)C(=O)N(C)[C@@H]1CC[C@@H](CC(=O)NCc3ccc(Cl)cc3)O[C@@H]1CO2	none (no result: Peg3 prom inh, Shn3 inh set2, LMP1 NFkB inh, TRPM1 prom inh, HIF-2a block)
COc1ccc(/C=C/C(=O)CC(O)(c2ccccc2)C(F)(F)F)cc1 (centres undefined)	none (no result: PAX8 inh HTS)
O=c1c2cnn(-c3ccccc3)c2ncn1Cc1ccco1	none (no result: PAX8 inh HTS)
CCOC(=O)c1cnn(CCOC(=O)c2cccc(F)c2)c1NC(=O)c1cccc(F)c1	PAX8 inh HTS 110.2
CN=c1scc(-c2ccccc2F)n1/N=C/c1ccc(O)c(O)c1O	Shn3 inh set2 88.4, TRPM1 prom inh 85.6, PAX8 inh HTS 83.1
COCCN=c1scc(-c2cc(OC)c(OC)c(OC)c2)n1/N=C/c1c(C)[nH]c2ccccc12	Peg3 prom inh 53
O=C(Nc1cccc(Cl)c1)N1C[C@H]2[C@@H](c3ccccc31)[C@H](CO)N2C(=O)C1CCCC1	none (no result: Peg3 prom inh, Shn3 inh set2, LMP1 NFkB inh, TRPM1 prom inh, HIF-2a block)
COc1cc(NC(=O)c2cc3c(Cl)nc4ccccc4c3s2)cc(OC)c1OC	Shn3 inh set2 94
COc1cccc(-n2nnnc2S(C)(=O)=O)c1	Peg3 prom inh 103.2, Shn3 inh set2 96.5, LMP1 NFkB inh 89.5, TRPM1 prom inh 78.4, HIF-2a block 87.3 (no result: PAX8 inh HTS)
COc1cc(/C=C/C(O)=C/C(=O)/C=C/c2ccc(O)cc2)ccc1O	PAX8 inh HTS 63
C/C(=N\Nc1nc2ccccc2[nH]1)c1ccc(Cl)s1	LMP1 NFkB inh 43
C[C@H](CO)N1C[C@H](C)[C@@H](CN(C)C(=O)Nc2cccc3ccccc23)OCCCC[C@H](C)Oc2ccc(NC(=O)c3ccncc3)cc2C1=O	PAX8 inh HTS 82 (no result: Peg3 prom inh, Shn3 inh set2, LMP1 NFkB inh, TRPM1 prom inh, HIF-2a block)
Cc1cccc(S(=O)(=O)N[C@H]2CC[C@H](CCNS(=O)(=O)c3ccccc3F)O[C@H]2CO)c1	none (no result: Peg3 prom inh, Shn3 inh set2, LMP1 NFkB inh, TRPM1 prom inh, HIF-2a block)
Cc1ccc(CN2C(=O)CCC2C(=O)NCCCN2CCC(C)CC2)cc1 (centres undefined)	LMP1 NFkB inh 50 (no result: PAX8 inh HTS)
O=C(Nc1cccc(NC(=O)c2cccs2)c1)c1ccc([N+](=O)[O-])o1	Peg3 prom inh 55, TRPM1 prom inh 98, PAX8 inh HTS 101
COC(=O)C1=NNC(C(=O)OC)C1c1ccccc1 (centres undefined)	LMP1 NFkB inh 84
COc1ccccc1OCCCCN1CCCCC1	none
O=C(CCl)N1c2ccccc2Oc2ccc3ccccc3c21	TRPM1 prom inh 88.4
Cc1cccc2c1-c1sc(C(=O)NCCCN3CCC(C)CC3)cc1CO2	Peg3 prom inh 75
C[C@@H]1CN([C@H](C)CO)C(=O)c2cc(NS(=O)(=O)c3cccs3)ccc2O[C@H]1CN(C)C	none (no result: Peg3 prom inh, Shn3 inh set2, LMP1 NFkB inh, TRPM1 prom inh, HIF-2a block)

From PubChem BioAssay
